Bioassay records as filed in PubChem BioAssay.
ASK1 primary – inhibitors of human ASK1 kinase. 0.99% of 22,000 active. Q99683. AlphaScreen MKK6 phosphorylation by ASK1, luminescence. inhibition, % at 7.44 µM. AID 1159602; in the data active means inhibition above about 35%;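 further: 0% = median of compound wells and 100% = no enzyme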
ULK1 inh – blocks human autophagy kinase ULK1; O75385; AlphaScreen Atg13 phosphorylation by ULK1, luminescence; inhibition, % at 5.96 µM; 1.9% of 30,000 active; AID 1259251; in the data active means inhibition above about 43%;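 further: 0% = median of compound wells and 100% = no enzyme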
Target sequence (O75385 whole entry, looked up): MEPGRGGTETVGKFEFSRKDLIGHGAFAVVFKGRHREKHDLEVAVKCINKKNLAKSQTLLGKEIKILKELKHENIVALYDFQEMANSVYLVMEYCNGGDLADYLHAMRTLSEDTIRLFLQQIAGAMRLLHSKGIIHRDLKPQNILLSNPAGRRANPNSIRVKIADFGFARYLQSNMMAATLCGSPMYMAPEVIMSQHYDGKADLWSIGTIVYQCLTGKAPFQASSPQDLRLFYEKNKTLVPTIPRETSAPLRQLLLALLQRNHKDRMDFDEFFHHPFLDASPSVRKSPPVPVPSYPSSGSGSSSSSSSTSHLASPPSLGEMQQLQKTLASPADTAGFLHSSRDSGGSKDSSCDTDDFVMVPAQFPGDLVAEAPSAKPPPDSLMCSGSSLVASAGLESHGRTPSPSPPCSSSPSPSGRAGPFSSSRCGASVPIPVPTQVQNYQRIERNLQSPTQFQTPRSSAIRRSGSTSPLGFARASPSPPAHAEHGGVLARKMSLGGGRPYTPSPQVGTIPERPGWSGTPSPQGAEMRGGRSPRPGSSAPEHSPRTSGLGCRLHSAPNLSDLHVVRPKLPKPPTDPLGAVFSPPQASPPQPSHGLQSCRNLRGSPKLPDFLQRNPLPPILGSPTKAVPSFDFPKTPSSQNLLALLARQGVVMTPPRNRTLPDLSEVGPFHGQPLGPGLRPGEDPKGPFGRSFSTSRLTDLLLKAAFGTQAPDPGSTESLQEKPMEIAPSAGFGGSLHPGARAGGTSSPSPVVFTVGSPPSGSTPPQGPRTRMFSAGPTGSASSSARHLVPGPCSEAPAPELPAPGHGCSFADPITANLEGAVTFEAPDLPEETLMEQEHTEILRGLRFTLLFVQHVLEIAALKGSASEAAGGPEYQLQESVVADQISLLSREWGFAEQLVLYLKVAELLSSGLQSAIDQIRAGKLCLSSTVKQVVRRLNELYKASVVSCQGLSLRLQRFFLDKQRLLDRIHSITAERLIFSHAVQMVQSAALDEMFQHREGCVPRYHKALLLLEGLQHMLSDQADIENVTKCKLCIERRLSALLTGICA
* hit, by the source's call; . = no result given. An excerpt weighted towards active compounds, which were near 2.5% of everything screened.

SMILES | ASK1 primary | ULK1 inh
CC(=O)Nc1ccc(Nc2nc(Nc3ccncn3)nc3c2ncn3-c2ccccc2)cc1 | 5.4 | -48.9
CN(c1ccc2[nH]ncc2c1)C1C=CN(CC(O)c2ccc(Br)cc2)CC1 (centres undefined) | -2.9 | -3.0
COc1ccc(S(=O)(=O)/N=C2\C=CC(=O)C(Cl)=C2)cc1 | . | 44.1*
Oc1ccc(CCNc2nc(NCc3cccnc3)nc3c2ncn3-c2ccccc2)cc1 | 22.8 | -1.2
NC(=O)c1cccnc1 | . | -13.3
Cc1cnc(NCCCN2CCCC2=O)nc1Nc1ccc(Oc2ccccc2)cc1 | 10.8 | 49.1*
O=C(NCc1cccnc1)c1csc(Nc2ccncn2)n1 | 3.0 | 2.5
CC(N)(Cc1ccc(O)c(O)c1)C(=O)O (centres undefined) | . | 84.8*
CNC(=O)c1ccccc1Nc1cc(NC(=O)Cc2ccc(N)cc2)ncc1C(F)(F)F | 10.2 | 68.2*
CC(C)n1cnc2c(NCCO)nc(NCCCN3CCCC3=O)nc21 | -15.6 | -3.5
O=C1c2c(O)ccc(O)c2C(=O)c2c(NCCNCCO)ccc(NCCNCCO)c21 | . | 42.6*
CNS(=O)(=O)c1ccccc1Nc1cc(NC(=O)Cc2ccc(OC)cc2)ncc1C(F)(F)F | 30.2 | 57.2*
NC(=O)c1ccccc1Nc1ccnc(Nc2ccc(N3CCOCC3)cc2F)c1 | 5.0 | -8.2
COc1cc(NC(=O)C(N)c2ccc(Cl)cc2)c(F)cc1-c1cn[nH]c1 (centres undefined) | 12.6 | 64.8*
Cn1nccc1Nc1nc(NCCCN2CCCC2=O)c2[nH]cnc2n1 | -6.4 | -4.4
O=C(Cc1cn(-c2ccc(NCCCN3CCCC3=O)nn2)c2ccccc12)Nc1ccccc1 | -3.2 | 2.0
CN1CCN(C(=O)c2ccc(-c3nc(NCc4nc5ccccc5[nH]4)c4ncn(-c5ccsc5)c4n3)cc2)CC1 | -20.5 | 8.9
Cn1cnnc1-c1ccc(Nc2ncc(F)c(-c3cc(N4CCOCC4)cc(C(F)(F)F)c3)n2)cc1 | -4.0 | -1.9
O=C(c1ccc2[nH]ncc2c1)N1CCN(C(=O)C(O)c2ccc(Br)cc2)CC1 (centres undefined) | -9.4 | 0.1
NC(=O)c1ccccc1Nc1nc(Nc2ccc(Cl)cc2)ncc1Cl | -39.1 | 19.9
CCN(CC)C(=O)C1CCCN(c2nc(NCCO)c3ncn(CCN4CCCC4=O)c3n2)C1 (centres undefined) | -11.8 | -2.1
CN1CCN(c2ccc(-c3nc(NCCOc4ccccc4)c4ncn(CCN5CCCC5=O)c4n3)cc2)CC1 | 8.8 | 20.3
O=C(NCCN1CCOCC1)c1cccc(-n2ncc3ccc(-c4ncn[nH]4)cc32)c1 | -11.3 | -20.4
OC(CN1CCCC(N2CCc3ccccc32)C1)c1ccccc1 (centres undefined) | -8.4 | -3.0
COc1cccc(CCC(=O)Nc2ccc(-c3cn[nH]c3)cc2OCCO)c1 | -9.5 | -11.0
SMILES | ASK1 primary | ULK1 inh
CNC(=O)c1cc(F)ccc1Nc1cc(Nc2ccc3c(c2)CC(=O)N3)ncc1C(F)(F)F | 15.7 | 65.5*
CC(C)n1cnc2c(NCc3ccccc3)nc(NCc3cccnc3)nc21 | -6.9 | 1.9
Cc1cnc(-c2ccccc2)nc1NCCc1ccc(O)cc1 | 5.3 | -2.4
CNC(=O)c1ccccc1Nc1cc(Nc2ccccn2)ncc1C(F)(F)F | -1.0 | 88.6*
N[C@H](C(=O)O)[C@H](O)c1ccc(O)c(O)c1 | . | 88.6*
COc1cccc(/C=N/Nc2nc(-c3cc4cccc(OC)c4oc3=O)cs2)c1 | . | 2.3
NC(=O)c1ccccc1Nc1cc(NC(=O)Cc2ccc(CN3CCOCC3)cc2)ncc1C(F)(F)F | 28.5 | 62.9*
CCCNc1nc(Nc2cc(OC)c(OC)c(OC)c2)nc2nc[nH]c12 | -41.2 | 59.0*
COc1cc(N2CCOCC2)ccc1Nc1cc(Nc2ccccc2NC(C)=O)c(C(F)(F)F)cn1 | 11.3 | 87.9*
CCCNc1nc(Nc2nc3ccccc3n2C)nc2c1ncn2CCN1CCCC1=O | -13.9 | 0.7
FC(F)(F)c1cccc(CNc2ccnc(Nc3cccnc3)n2)c1 | -8.6 | -10.9
Cc1noc(C)c1-c1cccc(C(=O)NCc2cccnc2)n1 | 7.8 | 25.8
CNC(=O)c1ccccc1Nc1cc(Nc2ccc(-c3cncnc3)cc2)ncc1C(F)(F)F | -6.9 | 69.9*
CN(C)c1cccc(Nc2nc(NC3CCN(Cc4ccccc4)CC3)c3ncn(C4CCCCC4)c3n2)c1 | 24.2 | 10.1
COc1cc(N2CCOCC2)ccc1Nc1cc(NCc2ccccc2)c(C(F)(F)F)cn1 | 1.4 | 18.3
Cc1cc(N)nc(-c2c(C)noc2C)n1 | -14.5 | 10.9
CC(C)n1cnc2c(Nc3ccc(Oc4ccccc4)cc3)nc(Nc3cccnc3)nc21 | 14.7 | 7.8
N#C/C(C(=O)c1ccccc1)=C1/Nc2ccccc2C1=O | . | 7.6
Oc1c(Cl)cc(Cl)cc1Sc1cc(Cl)cc(Cl)c1O | . | 83.8*
COc1cc(Nc2cc(-c3ocnc3-c3cnn(C)c3)ccn2)ccc1N1CCOCC1 | -0.7 | -4.6
CCCCOc1ccc(C(=O)Nc2nc3c(s2)CN(CC)CC3)cc1 | . | -3.6
COc1cccc(CNC(=O)c2c(C)nc3ccc(-c4ccnc(N)n4)cn23)c1 | 4.8 | 11.1
c1cnn(Cc2ccc(Nc3nccc(-c4cncc(N5CCOCC5)c4)n3)cc2)c1 | -4.2 | 30.0
CCOc1cc(/C=N\NC(=O)c2n[nH]c3c2CCCC3)ccc1O | . | 44.4*
COc1cnc(Nc2ccc(N3CCOCC3)cc2)nc1Nc1ccc(N2CCOCC2)cc1 | -2.0 | 17.1
SMILES | ASK1 primary | ULK1 inh
CCN(CC)c1nc(NCc2ccc3c(c2)OCO3)nc(Nc2ccc(N3CCOCC3)cc2)n1 | 15.6 | 3.7
c1cc(N2CCOCC2)ccc1Nc1nc(NCCN2CCOCC2)nc2c1ncn2C1CCCCC1 | -34.8 | 54.7*
Cc1cnc(Nc2cccc(N(C)C)c2)nc1NCCCN1CCCC1=O | -7.9 | 20.3
Cc1ncn(-c2ccc(Nc3nccc(-c4cc(F)cc(-c5cnoc5)c4)n3)cc2)n1 | 15.8 | 18.8
Cc1cc2c(C(C)C)c(O)c(O)c(C=O)c2c(O)c1-c1c(C)cc2c(C(C)C)c(O)c(O)c(C=O)c2c1O | . | 57.3*
Cn1c(=O)cc(NCc2ccco2)n(Cc2cccc(C(F)(F)F)c2)c1=O | . | -1.9
O=S(c1cc(Cl)cc(Cl)c1O)c1cc(Cl)cc(Cl)c1O | . | 6.4
CCN(CC)c1nc(NCCN2CCOCC2)nc(Nc2ccnn2C)n1 | -14.2 | -6.6
O=C(Nc1ccc(Nc2nccc(-c3ccc4nc(C5CC5)[nH]c(=O)c4c3)n2)cc1)N1CCCC1 | -44.2 | 58.8*
N#Cc1ccccc1Nc1cc(NC(=O)Cc2ccc(F)cc2)ncc1C(F)(F)F | 13.7 | -2.8
CC(C)n1cnc2c(Nc3ccccc3)nc(Nc3cccnc3)nc21 | -9.1 | 51.5*
c1nc2nc(Nc3ccc(N4CCOCC4)cc3)nc(NCCN3CCOCC3)c2[nH]1 | -0.4 | 17.5
CCCNc1nc(OC)nc(-c2csc3ccccc23)n1 | -1.8 | -0.5
O=C(NC1CC1)c1ccc(-c2nc(NCCN3CCOCC3)c3ncn(CCN4CCCC4=O)c3n2)cc1 | 1.4 | 10.8
CN1CCN(C(=O)c2ccc(-c3nc4ccc(C(=O)NCCCN5CCCC5=O)cc4s3)cc2)CC1 | -18.2 | -9.0
O=C(NC1CCN(Cc2ccccc2)CC1)c1ccc2nc(NCCCN3CCCC3=O)sc2c1 | 2.2 | 0.0
C[C@H](Cc1ccc(O)c(O)c1)[C@@H](C)Cc1ccc(O)c(O)c1 | . | 77.7*
